# PubChem BioAssay
# Activity calls are given as the source filed them.
# What was measured:
# [1] = small molecules captured by biotinylated probe aFSTL3 – biochemical, small-molecule microarray, fluorescence 635/667, stem cell growth factor project, primary screen (AID 1064); conditions: higher = more signal;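 further: measures binding of the biotinylated anti-FSTL3 antibody to printed compounds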
# [2] = binders from COS7 lysate, DM2A8 probe, primary screen, torsin A project, cell lysate, small-molecule microarray, fluorescence 635/667 (AID 1065); conditions: higher = more signal, COS7 lysate expressing mutant human TOR1A
# [3] = small molecules captured by biotinylated probe aFGF2 – biochemical, small-molecule microarray, fluorescence 635/667, stem cell growth factor project, primary screen (AID 1067); conditions: higher = more signal;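 further: measures binding of biotinylated aFGF2 protein to printed compounds on slides; z-score merges feature fluorescence and signal-to-noise across triplicate slides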
# [4] = small molecules captured by biotinylated probe aFGF10 – biochemical, small-molecule microarray, fluorescence 635/667, stem cell growth factor project, primary screen (AID 1071); conditions: higher = more signal;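 further: score merges 667 nm spot intensity and signal to noise from triplicate slides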
# [5] = target: Neurogenic locus notch homolog protein 2 (Homo sapiens) (UniProt Q04721); assay: small molecules binding Notch2 protein – biochemical, small-molecule microarray, 635 nm fluorescence, stem cell growth factors, primary screen (AID 1073); conditions: higher = more signal
# [6] = target: Pro-neuregulin-1, membrane-bound isoform (Homo sapiens) (UniProt Q02297); assay: small molecules binding neuregulin-1 protein – biochemical, small-molecule microarray, fluorescence 635/667, psychiatric disease protein project, primary screen (AID 1075); conditions: NRG1 binding, 635 nm fluorescence, higher = more signal;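 further: score combines 667 nm spot fluorescence with signal to noise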
# [7] = test system: Neuregulin-1 EGF-like domain; assay: small molecules binding NRG1 EGF domain – biochemical, small-molecule microarray, 635 nm fluorescence, primary screen (AID 1081); conditions: higher = more signal;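 further: binding of the protein to compounds printed on small-molecule microarray slides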
# [8] = FRG1 expression reporter modulators in myotubes – cell-based, C2C12 myotubes, firefly/Renilla luciferase, luminescence, FRG1 inhibition for FSHD, primary screen (AID 1084); conditions: FRG1 promoter luciferase, higher = more signal, called active from +8 up or from −8 down
# [9] = small molecules captured by biotinylated probe aFST – biochemical, small-molecule microarray, fluorescence 635/667, stem cell growth factor project, primary screen (AID 1086); conditions: higher = more signal;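 further: score merges 667 nm fluorescence with signal-to-noise of each printed compound spot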
# [10] = binders of probe aHhip on microarray, primary screen, stem cell growth factor project, biochemical, small-molecule microarray, fluorescence 635/667 (AID 1087); conditions: higher = more signal;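 further: score merges spot fluorescence at 667nm with spot signal to noise ratio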
# [11] = test system: PRMT1 (protein arginine N-methyltransferase 1); assay: small molecules binding arginine methyltransferase PRMT1 – biochemical, small-molecule microarray, 635 nm fluorescence, primary screen (AID 1088); conditions: higher = more signal;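 further: binding of Prmt1 protein to compounds spotted on small-molecule microarray slides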
# [12] = growth effects on S. cerevisiae YJM789 – YJM789 clinical isolate, OD600, 24 h, basal, primary screen (AID 1089); conditions: higher = more signal, called active from +8 up or from −8 down;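 further: growth of clinical yeast isolate S. cerevisiae YJM 789 seeded 1000 cells per well; test concentration not given here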
# [13] = S. pombe growth modifiers, basal conditions – strain 972, OD600, 24 h, no modulator, primary screen (AID 1090);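 further: basal condition with compound alone and no growth modifier present; test concentration not given here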; conditions: S. pombe 972 growth, higher = more signal, called active from +8 up or from −8 down
# [14] = budding yeast growth modifiers under rapamycin – strain BY4716, OD600, 96 h, primary screen (AID 1091); further: test concentration not given here; conditions: S. cerevisiae BY4716 + rapamycin, higher = more signal, called active from +8 up or from −8 down
# [15] = target: Torsin-1A-interacting protein 2 (Homo sapiens) (UniProt Q8NFQ8); assay: small molecules binding lysate-expressed LULL1 – cell lysate, human LULL1 lysate, 635/667 nm fluorescence, primary screen (AID 1092); conditions: small-molecule microarray, hLULL1 lysate binding, 635 nm fluorescence; higher = more signal;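 further: probe is lysate of COS7 cells overexpressing human LULL1; score merges per-feature 667 nm fluorescence with signal-to-noise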
# [16] = optical density change of DRC41 E. coli – strain DRC41, OD650, 24 h, E. coli filamentation project, primary screen (AID 1093);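 further: MC1000 strain lacking acrAB efflux and sulA so SOS filamentation is blocked; test concentration not given here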; conditions: E. coli DRC41 growth, higher = more signal, called active from +8 up or from −8 down
# [17] = probe aLefty2 binding to arrayed compounds – biochemical, biotinylated probe, 635/667 nm fluorescence, primary screen (AID 1094); conditions: small-molecule microarray, higher = more signal;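 further: score merges spot fluorescence near 667 nm with spot signal-to-noise ratio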
# [18] = test system: Noggin (protein binding on small-molecule microarray); assay: small molecules binding Noggin protein – biochemical, 635/667 nm fluorescence, primary screen (AID 1095); conditions: 635 nm fluorescence, higher = more signal;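 further: score merges 667 nm feature fluorescence with signal to noise over triplicate slides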
# [19] = target: Neurogenic locus notch homolog protein 3 (Homo sapiens) (UniProt Q9UM47); assay: small molecules binding NOTCH3 protein – biochemical, 635/667 nm fluorescence, primary screen (AID 1096); conditions: small-molecule microarray, 635 nm fluorescence, higher = more signal
# [20] = probe aEGFR binding to arrayed compounds – biochemical, biotinylated probe, 635/667 nm fluorescence, primary screen (AID 1097); conditions: small-molecule microarray, higher = more signal;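 further: probe is a biotinylated anti-EGFR antibody binding compounds printed on slides; score combines fluorescence near 667 nm and signal to noise of each spot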
# Sequence of Torsin-1A-interacting protein 2 (Homo sapiens) (Q8NFQ8 whole entry, looked up): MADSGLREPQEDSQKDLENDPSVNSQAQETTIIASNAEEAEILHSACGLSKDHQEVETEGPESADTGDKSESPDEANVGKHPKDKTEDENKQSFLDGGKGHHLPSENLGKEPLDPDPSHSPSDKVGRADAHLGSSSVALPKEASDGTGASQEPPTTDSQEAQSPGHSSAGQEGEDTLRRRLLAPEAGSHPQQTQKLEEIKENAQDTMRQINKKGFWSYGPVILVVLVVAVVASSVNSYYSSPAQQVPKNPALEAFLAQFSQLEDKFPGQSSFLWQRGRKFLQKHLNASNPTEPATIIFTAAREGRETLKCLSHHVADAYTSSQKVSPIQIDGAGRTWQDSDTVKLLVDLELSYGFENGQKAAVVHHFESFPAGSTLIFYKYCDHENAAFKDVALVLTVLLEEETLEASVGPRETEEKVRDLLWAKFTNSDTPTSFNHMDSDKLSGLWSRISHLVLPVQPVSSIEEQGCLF
# Sequence of Pro-neuregulin-1, membrane-bound isoform (Homo sapiens) (Q02297 whole entry, looked up, the tested form may be a part, canonical isoform): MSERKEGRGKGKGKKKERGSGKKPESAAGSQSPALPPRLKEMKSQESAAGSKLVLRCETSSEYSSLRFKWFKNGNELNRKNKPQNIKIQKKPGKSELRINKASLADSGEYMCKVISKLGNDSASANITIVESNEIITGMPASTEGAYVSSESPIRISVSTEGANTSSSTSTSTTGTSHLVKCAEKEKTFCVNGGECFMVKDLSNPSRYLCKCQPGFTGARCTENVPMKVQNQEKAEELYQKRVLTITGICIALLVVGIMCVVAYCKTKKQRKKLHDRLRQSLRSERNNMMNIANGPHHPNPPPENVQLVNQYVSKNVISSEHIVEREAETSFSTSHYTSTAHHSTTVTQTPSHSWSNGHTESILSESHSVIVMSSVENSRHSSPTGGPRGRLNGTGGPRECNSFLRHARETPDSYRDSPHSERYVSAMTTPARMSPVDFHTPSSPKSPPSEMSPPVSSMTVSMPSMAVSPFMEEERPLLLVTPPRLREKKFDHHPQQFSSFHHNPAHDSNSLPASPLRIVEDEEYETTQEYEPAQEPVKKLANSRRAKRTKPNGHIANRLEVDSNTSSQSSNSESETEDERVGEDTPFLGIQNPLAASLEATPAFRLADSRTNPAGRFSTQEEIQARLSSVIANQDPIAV
# Sequence of Neurogenic locus notch homolog protein 2 (Homo sapiens) (Q04721 whole entry, looked up, canonical isoform): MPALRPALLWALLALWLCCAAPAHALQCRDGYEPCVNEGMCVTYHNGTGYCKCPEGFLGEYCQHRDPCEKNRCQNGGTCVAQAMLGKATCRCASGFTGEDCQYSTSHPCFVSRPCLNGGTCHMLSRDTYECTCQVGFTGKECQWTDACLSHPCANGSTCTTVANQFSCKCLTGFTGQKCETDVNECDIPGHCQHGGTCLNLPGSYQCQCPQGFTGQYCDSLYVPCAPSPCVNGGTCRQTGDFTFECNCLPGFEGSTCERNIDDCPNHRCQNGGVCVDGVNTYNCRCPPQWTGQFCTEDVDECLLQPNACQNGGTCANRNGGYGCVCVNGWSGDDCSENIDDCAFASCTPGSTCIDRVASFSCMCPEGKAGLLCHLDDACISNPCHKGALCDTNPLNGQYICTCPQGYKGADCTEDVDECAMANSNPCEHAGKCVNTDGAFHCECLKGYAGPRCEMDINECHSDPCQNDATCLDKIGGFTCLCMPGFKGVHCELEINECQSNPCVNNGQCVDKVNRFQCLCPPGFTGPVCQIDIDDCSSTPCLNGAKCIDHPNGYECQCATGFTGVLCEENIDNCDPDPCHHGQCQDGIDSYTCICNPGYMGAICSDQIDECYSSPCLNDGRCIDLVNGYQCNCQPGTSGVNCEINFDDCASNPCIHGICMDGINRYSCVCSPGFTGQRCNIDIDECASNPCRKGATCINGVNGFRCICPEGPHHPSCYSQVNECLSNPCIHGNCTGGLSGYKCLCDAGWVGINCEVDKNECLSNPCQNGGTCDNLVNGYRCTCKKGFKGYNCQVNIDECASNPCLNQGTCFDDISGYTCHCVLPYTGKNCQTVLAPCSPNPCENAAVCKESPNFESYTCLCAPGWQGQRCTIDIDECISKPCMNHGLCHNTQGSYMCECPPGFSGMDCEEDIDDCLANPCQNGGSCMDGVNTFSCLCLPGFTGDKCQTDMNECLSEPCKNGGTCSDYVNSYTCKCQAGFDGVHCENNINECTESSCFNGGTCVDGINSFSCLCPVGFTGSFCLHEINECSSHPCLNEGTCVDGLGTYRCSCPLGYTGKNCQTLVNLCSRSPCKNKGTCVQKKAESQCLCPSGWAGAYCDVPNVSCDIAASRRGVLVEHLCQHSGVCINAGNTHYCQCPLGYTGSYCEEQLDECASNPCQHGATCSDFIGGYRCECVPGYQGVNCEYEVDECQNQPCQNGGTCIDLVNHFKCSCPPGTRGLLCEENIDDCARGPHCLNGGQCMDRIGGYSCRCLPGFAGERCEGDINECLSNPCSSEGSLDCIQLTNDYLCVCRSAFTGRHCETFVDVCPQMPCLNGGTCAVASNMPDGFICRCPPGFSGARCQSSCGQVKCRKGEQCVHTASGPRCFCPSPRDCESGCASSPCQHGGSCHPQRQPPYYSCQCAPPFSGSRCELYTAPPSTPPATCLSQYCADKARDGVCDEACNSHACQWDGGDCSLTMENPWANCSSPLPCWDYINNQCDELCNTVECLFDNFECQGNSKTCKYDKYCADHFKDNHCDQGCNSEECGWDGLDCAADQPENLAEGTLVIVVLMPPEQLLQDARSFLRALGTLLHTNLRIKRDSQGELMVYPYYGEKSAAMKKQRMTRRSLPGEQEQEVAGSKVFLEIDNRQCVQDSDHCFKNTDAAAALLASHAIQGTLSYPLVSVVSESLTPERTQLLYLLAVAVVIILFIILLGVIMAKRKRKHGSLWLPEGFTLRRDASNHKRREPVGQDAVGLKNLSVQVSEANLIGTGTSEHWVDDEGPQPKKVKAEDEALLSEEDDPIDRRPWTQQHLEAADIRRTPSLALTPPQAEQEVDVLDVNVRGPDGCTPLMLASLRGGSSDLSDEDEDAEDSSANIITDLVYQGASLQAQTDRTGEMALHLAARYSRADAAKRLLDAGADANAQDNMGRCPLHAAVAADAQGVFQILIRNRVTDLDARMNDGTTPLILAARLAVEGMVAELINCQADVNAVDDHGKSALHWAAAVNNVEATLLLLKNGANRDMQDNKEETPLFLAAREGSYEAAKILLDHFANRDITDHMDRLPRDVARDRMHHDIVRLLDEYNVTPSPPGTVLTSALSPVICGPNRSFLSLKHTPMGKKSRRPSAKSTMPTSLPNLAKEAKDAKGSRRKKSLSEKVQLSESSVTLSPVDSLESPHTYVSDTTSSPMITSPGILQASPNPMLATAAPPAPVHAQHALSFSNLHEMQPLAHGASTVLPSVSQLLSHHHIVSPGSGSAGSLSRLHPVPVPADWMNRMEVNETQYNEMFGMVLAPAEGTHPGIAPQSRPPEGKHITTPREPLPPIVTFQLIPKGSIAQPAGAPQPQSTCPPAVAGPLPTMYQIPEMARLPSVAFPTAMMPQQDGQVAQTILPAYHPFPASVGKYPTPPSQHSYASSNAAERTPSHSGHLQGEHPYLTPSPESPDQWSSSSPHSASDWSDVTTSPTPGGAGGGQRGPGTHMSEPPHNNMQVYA
Structure (SMILES),composite z-score [1],composite z-score [2],composite z-score [3],composite z-score [4],composite z-score [5],composite z-score [6],composite z-score [7],z-score [8],composite z-score [9],composite z-score [10],composite z-score [11],z-score [12],z-score [13],z-score [14],composite z-score [15],z-score [16],composite z-score [17],composite z-score [18],composite z-score [19],composite z-score [20]
COc1ccc(C(=O)Nc2ccc(CN3C(=O)[C@]4(O[C@H](CCn5cc([C@H](O)c6ccccc6)nn5)[C@@H]([Si](C)(C)c5ccc(OC)cc5)[C@@H]4C)c4ccccc43)cc2)cc1,0.804,0.0963,-0.172,-0.161,-0.284,0.178,0.923,-0.855 (inactive),0.198,-0.0994,0.466,-0.0933 (inactive),-0.262 (inactive),1.61 (inactive),0.658,-0.615 (inactive),0.101,0.341,-0.047,-0.169
CC(C)CCC[C@@H](C)[C@H]1CC[C@@]2(C)C3=C(CC[C@]12C)[C@@]1(C)CC[C@H](OC(=O)C(C)(C)C)C(C)(C)C1CC3 (stereo not given in full),-0.441,0.39,-0.0609,0.298,0.575,-0.036,0.307,-0.987 (inactive),0.0166,-0.0296,0.475,-3.55 (inactive),-2.59 (inactive),-2.18 (inactive),0.0236,0.768 (inactive),-0.212,0.57,0.571,-0.0549
COCCOC(=O)N1C(=O)[C@@]2(c3cc(C#CCC(C(=O)OC)C(=O)OC)ccc31)[C@H](C(=O)N1CCCCCCC1)[C@H]1C(=O)O[C@H](c3ccccc3)[C@H](c3ccccc3)N1[C@@H]2c1ccc(O)cc1,2.64,0.745,0.146,0.344,1.26,1.33,1.25,0.741 (inactive),2.37,0.801,1.49,0.405 (inactive),-0.866 (inactive),1.15 (inactive),3.19,1.04 (inactive),1.06,1.37,1.07,0.456
CN(C)C(=O)[C@@]1(CCS(=O)(=O)c2ccccc2)N=C(c2ccc(OCCCO)cc2)O[C@H]1c1ccccc1CN=[N+]=[N-],-0.323,0.124,0.226,0.972,1.33,1.63,1.27,-1.56 (inactive),0.889,-0.236,1.54,-1.54 (inactive),-0.346 (inactive),0.0194 (inactive),3.79,1.15 (inactive),0.0225,1.66,1.12,0.0316
COC(=O)c1c(CC[C@@H](CO)NC(=O)N[C@@H](C)Cn2cc(C3(O)CCCC3)nn2)oc(C(C)=O)c1C(=O)OC,-0.36,0.715,-0.154,0.143,0.263,0.974,1.02,0.533 (inactive),0.517,0.0002,0.913,0.009 (inactive),-1.03 (inactive),-0.117 (inactive),2,-0.159 (inactive),-0.0126,0.555,0.634,-0.0237
O=C1c2ccccc2[C@](Cc2ccccc2I)(C(=O)NCC(F)(F)F)[C@H](c2ccc(CO)cc2)N1Cc1ccccc1,-0.213,-0.0086,0.0363,0.15,1.39,1.12,1.21,-0.508 (inactive),0.585,0.0734,1.55,-0.943 (inactive),-0.732 (inactive),-0.666 (inactive),2.45,0.29 (inactive),-0.0907,0.444,1.16,-0.0679
CC1C=C(CCCO)C=C(C(=O)OCCS(C)(=O)=O)C(C(=O)OCCS(C)(=O)=O)=CN1Cc1cccc(OC(F)(F)F)c1 (stereo not given),-0.228,0.21,-0.0379,0.203,0.707,2.08,1.14,0.416 (inactive),0.106,-0.0645,0.482,-1.27 (inactive),-2.49 (inactive),-0.0014 (inactive),3.11,-0.436 (inactive),0.0057,0.0266,0.379,-0.0418
COC(=O)[C@@]1(Cc2ccccc2)[C@H]2c3cc(C(=O)N4CCCC4)n(Cc4ccccc4)c3C[C@H]2CN1C(=O)c1ccccc1,0.425,-0.463,0.113,0.742,1.69,1.6,1.01,-1.15 (inactive),1.54,-0.135,-0.089,-0.0324 (inactive),0.58 (inactive),1.55 (inactive),3.41,-0.745 (inactive),0.432,0.0362,1.05,0.416
COCCOC(=O)N1C(=O)[C@@]2(c3cc(C#CCCO)ccc31)[C@H](C(=O)NC[C@H](O)c1ccccc1)[C@H]1C(=O)O[C@H](c3ccccc3)[C@H](c3ccccc3)N1[C@@H]2c1ccccc1OCCO,-0.0841,0.284,-0.0048,0.486,1.48,0.96,1.31,-0.154 (inactive),0.62,-0.0994,1.53,1.06 (inactive),0.578 (inactive),2.4 (inactive),2.62,0.636 (inactive),-0.0437,1.42,1.07,0.13
C=CC[C@]1(C(=O)N2CCOCC2)N=C(c2ccc(OCCCO)cc2)O[C@H]1c1ccccc1CN=[N+]=[N-],-0.0635,1.3,0.103,1.04,1.54,1.77,1.3,-1.34 (inactive),1.99,0.28,1.53,-0.819 (inactive),-1.63 (inactive),-0.119 (inactive),3.49,0.191 (inactive),0.0503,1.57,1.05,-0.0111
